Reference: PubChem BioAssay
Calls of active or inactive are those of the source.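 How the source made its calls, unless noted: active means NADPH fluorescence slope more negative than the mean of all samples by about 3 SD, 99.7% confidence; inactive means the rest.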

Tests used:
[1] = inhibitors of TNFa-induced NFkB p65 translocation, primary screen, imaging, HUVEC, MLSMR starter and 10KST1 sets (AID 438;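 active means inhibition above 20% together with a positive visual image hit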;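 further: compound added about 3h40 before a 20 min TNFalpha stimulation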;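 on inhibition: signal is the nuclear over cytoplasmic p65 intensity ratio per well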); settings: HUVEC TNFa-induced p65 nuclear translocation; cell count: measured here: nuclei count (cytotoxicity indicator), at 2.08 µM; inhibition: at 2 µM, stronger effect = higher value, 0% TNFa-plus-vehicle, 100% no-TNFa wells
[2] = inhibitors of mutant huntingtin aggregation, primary screen, imaging, exon1htt(103Q)mCFP cells, high-content imaging (AID 483;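 active means visual image review flags a hit and inhibition of aggregation exceeds 20%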;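 further: compound exposure lasted 3 days before fixation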;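 on nuclei count: percent of the per-plate median nuclei count of sample wells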); settings: exon1htt(103Q)mCFP cell line, aggregate imaging, at 2 µM; inhibition of aggregation: stronger effect = higher value; nuclei count: measured here: cell count, toxicity
[3] = inhibitors of E-selectin induction by TNFa, primary screen, imaging, HUVEC, immunofluorescence, MLSMR starter and 10KST1 sets (AID 487;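 active means visually confirmed hit in the image check and inhibition above 20%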;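 on inhibition: signal is fraction of cell area covered by stained E-selectin grains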;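 on nuclei count: 100% = median nuclei count of all wells on the same plate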); settings: HUVEC TNFalpha-induced E-selectin immunofluorescence imaging, at 2 µM; inhibition: stronger effect = higher value; nuclei count: measured here: cell number, toxicity
[4] = DUSP6 inhibitors restoring Erk phosphorylation by chemical complementation, primary imaging in DUSP6-transfected HeLa (AID 609;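 active means compounds giving at least 50% inhibition in the cell-based MKP-3 phosphatase rescue imaging test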;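 on inhibition: phospho-Erk level distribution per well compared with pooled transfected vehicle control wells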); settings: HeLa MKP-3 transfected, phospho-Erk imaging KS statistic, at 10 µM, cells stimulated with TPA for 15 min
[5] = biological target: Dual specificity protein phosphatase 6 (Homo sapiens) (UniProt Q16828); experiment: as above; settings: HeLa MKP-3 transfected, phospho-Erk imaging KS statistic; at 10 µM; stronger effect = higher value; cells stimulated with TPA for 15 min
Dual specificity protein phosphatase 6 (Homo sapiens), sequence (Q16828 whole entry, looked up): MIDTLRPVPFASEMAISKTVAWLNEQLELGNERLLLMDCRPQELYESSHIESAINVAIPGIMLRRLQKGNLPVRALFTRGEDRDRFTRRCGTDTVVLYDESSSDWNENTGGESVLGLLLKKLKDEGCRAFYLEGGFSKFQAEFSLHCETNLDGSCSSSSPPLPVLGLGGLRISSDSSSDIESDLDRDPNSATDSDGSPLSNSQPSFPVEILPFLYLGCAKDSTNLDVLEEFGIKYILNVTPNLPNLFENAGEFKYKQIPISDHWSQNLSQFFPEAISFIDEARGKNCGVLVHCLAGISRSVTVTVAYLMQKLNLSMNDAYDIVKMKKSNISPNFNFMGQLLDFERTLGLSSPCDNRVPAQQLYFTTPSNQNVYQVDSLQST

[6] = biological target: Voltage-gated potassium channel subunit beta-2 (Rattus norvegicus) (UniProt P62483); experiment: KvBeta enzyme negative modulators, primary screen, biochemical, NADPH fluorescence (AID 622;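 active means fluorescence slope higher than the sample average by over 3 SD, cut at about -0.22 in these data, passing the limit was not always enough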;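 further: slope of raw intensity against log time taken from 70 to 1610 s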); settings: recombinant KvBeta, 4-cyanobenzaldehyde reduction, at 10 µM, stronger effect = higher value
Voltage-gated potassium channel subunit beta-2 (Rattus norvegicus), sequence (P62483 whole entry, looked up): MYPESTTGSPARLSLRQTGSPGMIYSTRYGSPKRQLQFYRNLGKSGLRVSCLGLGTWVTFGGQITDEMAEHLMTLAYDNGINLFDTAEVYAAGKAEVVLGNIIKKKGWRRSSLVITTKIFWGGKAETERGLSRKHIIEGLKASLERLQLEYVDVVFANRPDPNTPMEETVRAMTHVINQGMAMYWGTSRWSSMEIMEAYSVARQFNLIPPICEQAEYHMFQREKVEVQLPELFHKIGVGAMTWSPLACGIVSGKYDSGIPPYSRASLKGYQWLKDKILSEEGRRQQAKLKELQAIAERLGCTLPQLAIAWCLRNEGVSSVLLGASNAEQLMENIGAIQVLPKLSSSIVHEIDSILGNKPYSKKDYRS

[7] = biological target: Voltage-gated potassium channel subunit beta-2 (Rattus norvegicus) (UniProt P62483); experiment: KvBeta positive modulators, primary screen, biochemical, NADPH fluorescence (AID 623); settings: Recombinant KvBeta, NADPH fluorescence decrease slope, 10 min; at 10 µM; stronger effect = lower value;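 further: fluorescence intensity change per second fitted from 20 to 320 s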
[8] = biological target: Muscarinic acetylcholine receptor M4 (Homo sapiens) (UniProt P08173); experiment: compounds altering M4/GIRK thallium flux, either direction, primary screen, M4 allosteric agonist project, cell-based, HEK293 M4/GIRK, BTC-AM (AID 625;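 active means fluorescence slope after compound addition differing from the mean of all tested samples at 99.7% confidence, mostly higher but some lower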;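 further: thallium influx through GIRK channels coupled to M4 in HEK293 cells with BTC-AM dye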); settings: at 10 µM, actives lie on both sides
Muscarinic acetylcholine receptor M4 (Homo sapiens), sequence (P08173 whole entry, looked up): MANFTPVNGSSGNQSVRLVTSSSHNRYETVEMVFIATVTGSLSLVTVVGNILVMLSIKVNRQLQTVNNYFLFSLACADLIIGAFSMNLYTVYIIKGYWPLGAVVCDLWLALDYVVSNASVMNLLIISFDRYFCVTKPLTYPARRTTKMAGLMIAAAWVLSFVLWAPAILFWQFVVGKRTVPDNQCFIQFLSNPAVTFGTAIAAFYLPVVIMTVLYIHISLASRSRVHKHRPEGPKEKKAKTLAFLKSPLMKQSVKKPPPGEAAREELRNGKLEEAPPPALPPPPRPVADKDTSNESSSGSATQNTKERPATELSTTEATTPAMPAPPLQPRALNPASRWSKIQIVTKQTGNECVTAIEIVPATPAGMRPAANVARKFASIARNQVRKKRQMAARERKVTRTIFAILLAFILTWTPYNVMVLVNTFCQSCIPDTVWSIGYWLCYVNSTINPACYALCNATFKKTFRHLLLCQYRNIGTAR

[9] = inhibitors of larval lipid processing in zebrafish, primary screen, whole organism, PED6 fluorescence, gall bladder and intestine (AID 686;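 active means a full or partial loss of lipid-probe fluorescence in the fish gall bladder, intestine or both, judged by eye; inactive means no fluorescence loss, or compound toxic to the fish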;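 further: larvae 5 to 7 days old with five fish per well; signal comes from phospholipase A2 cleavage of quenched PED6 carried via bile; overnight exposure to compound and PED6 before scoring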); settings: Zebrafish larvae PED6 lipid processing, fluorescence scoring; screened at 20 µM (by protocol)
[10] = inhibitors of Chlamydomonas gravitaxis, primary screen, whole organism, Chlamydomonas reinhardtii, WT vs cilia-less mutant, absorbance, 96-well (AID 463189;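 active means inhibition at or above 50% relative to wild type and mutant plate controls; inactive means inhibition below 50%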;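 further: 0% = wild type cc124 cells in DMSO and 100% = ciliumless bld1 mutant cells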); settings: OD600 absorbance, 2 days, at 10 µM, stronger effect = higher value
[11] = inhibitors of Sendai virus-induced IRF3 signaling, primary screen, TLR/RLR signaling modifier project, cell-based, Sendai virus stimulus, luciferase, 10K MLSCN set (AID 602276;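 active means inhibition at or above 50% at 10 µM; inactive means inhibition below 50%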;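 further: firefly luciferase from ISG56 promoter only with Renilla not read in this screen; 0% = Sendai virus plus DMSO and 100% = medium plus DMSO without virus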); settings: HEK293 RL24 IRF3 luciferase reporter, at 10 µM, stronger effect = higher value
[12] = inhibitors of poly I:C-induced TLR3 signaling, primary screen, cell-based, poly I:C stimulus, luciferase, 10K MLSCN set (AID 602277;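 active means inhibition of the reporter signal at or above 50%; inactive means inhibition below 50%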); settings: HEK293-TLR3 RL24 IRF3 luciferase reporter, at 10 µM, stronger effect = higher value
[13] = measured here: cell density z-score
[14] = measured here: nuclear c-Myc green intensity z-score
[15] = measured here: nuclear pErk red intensity z-score, stronger effect = higher value

SMILES	cell count [1]	inhibition [1]	inhibition of aggregation [2]	nuclei count [2] [%]	inhibition [3]	nuclei count [3] [%]	z-score [4, 13]	z-score [4, 14]	z-score [4, 15]	inhibition [5]	fluorescence slope [6]	NADPH fluorescence slope [7]	fluorescence slope [8]	outcome [9]	inhibition [10]	inhibition [11]	inhibition [12]
CCCCOc1ccccc1C(=O)NCCCC(=O)O	531	-3.8% (inactive)	-44.1% (inactive)	119	-66.7% (inactive)	134	-0.714	1.18	1.54	-6.59% (inactive)	-0.439 (inactive)	-0.000111 (inactive)	0.00573 (inactive)	active; weak signal in gallbladder and intestine	20.4% (inactive)	12.9% (inactive)	17.2% (inactive)
Cc1c(NC(=O)c2ccc(=O)oc2)c(=O)n(-c2ccccc2)n1C	553	-12.6% (inactive)	1.2% (inactive)	78.4	-22.2% (inactive)	119	-1.01	0.226	0.431	3.42% (inactive)	-0.249 (inactive)	-7.6e-06 (inactive)	0.00562 (inactive)	inactive	23.3% (inactive)	22.3% (inactive)	24.4% (inactive)
O=S(=O)(NCc1cccnc1)c1cccc2nsnc12	643	-2.6% (inactive)	-2.4% (inactive)	125	-80.9% (inactive)	137	-0.856	1.61	0.356	-3.97% (inactive)	-0.482 (inactive)	-5e-05 (inactive)	0.00583 (inactive)	inactive	-1.56% (inactive)	15.1% (inactive)	21.7% (inactive)
COc1cc(NC(=O)NC(C)(C(F)(F)F)C(F)(F)F)cc(OC)c1OC	664	-5.8% (inactive)	-0.5% (inactive)	83	-50% (inactive)	140	0.222	-0.586	1.46	-1.98% (inactive)	-0.48 (inactive)	-6.8e-05 (inactive)	0.00489 (inactive)	inactive	14.3% (inactive)	10.8% (inactive)	13.7% (inactive)
Cn1c(=O)n(Cc2ccccc2)c(=O)c2c1nc(NCC1CCCO1)n2Cc1ccccc1 (stereo not given)	665	-8% (inactive)	-1.5% (inactive)	104	-41.8% (inactive)	102	-3.11	0.807	-1.47	-5.95% (inactive)	-0.509 (inactive)	-0.000124 (inactive)	0.00514 (inactive)	inactive	-18.5% (inactive)	-5.28% (inactive)	-6.2% (inactive)
Cc1nc2ccccc2cc1O	395	-0.5% (inactive)	21.5% (inactive)	80.3	-67% (inactive)	103	-0.53	-0.624	1.27	1.42% (inactive)	-0.392 (inactive)	-3.6e-05 (inactive)	0.00432 (inactive)	inactive	53.3% (active)	17.5% (inactive)	27.8% (inactive)
CCCCc1nc2n[nH]c(N)c2c2c1CCCC2	512	-7.9% (inactive)	-112% (inactive)	2.8	-85.3% (inactive)	124	-0.979	1.39	0.873	3.49% (inactive)	-0.447 (inactive)	-0.000136 (inactive)	0.00605 (inactive)	inactive	10.9% (inactive)	-0.43% (inactive)	8.9% (inactive)
Cc1nn(-c2ccccc2)c2c1C(=O)NC(=O)C(C)(C)C2	526	2.2% (inactive)	9.8% (inactive)	105	-24.8% (inactive)	120	0.866	1.24	0.796	-5.81% (inactive)	-0.52 (inactive)	4.3e-05 (inactive)	0.00545 (inactive)	inactive	-12.8% (inactive)	14.6% (inactive)	18.9% (inactive)
CCOc1ccccc1N1CCN(c2nc3ccccc3nc2C(C#N)C(=O)OC)CC1 (stereo not given)	535	0.2% (inactive)	-3.8% (inactive)	106	-43.1% (inactive)	102	-0.286	0.234	1.2	-9.53% (inactive)	-0.501 (inactive)	-7e-05 (inactive)	0.00534 (inactive)	inactive	-13.8% (inactive)	10.2% (inactive)	16.1% (inactive)
OCCNc1ncnc2c1c(-c1ccccc1)c(-c1ccccc1)n2Cc1ccco1	567	-6.9% (inactive)	1.6% (inactive)	114	13.3% (inactive)	91.6	-1.86	-1.32	-1.52	-2.91% (inactive)	-0.472 (inactive)	-6.4e-05 (inactive)	0.0047 (inactive)	inactive	46.8% (inactive)	12.3% (inactive)	-0.125% (inactive)
